# Test results from paper PMC11062922 (Nature Chemical Biology, 2023).
# Read-outs that look alike come from different tables or passages of the source.
# What was measured:
# Details in all cases: read-out: apparent Kd, n = 1
# ACVR1 = tested on: ACVR1
# CDK6 = tested on: CDK6
# CLK1 = tested on: CLK1
# MAP2K1 = tested on: MAP2K1
# [1] = compound concentrations:100 nM and 1000 nM (sheet 'Lestaurtinib' of Supplementary Table 1),run:Lestaurtinib_02422_R1,Plate:MR006
# [2] = compound concentrations:100 nM and 1000 nM (sheet 'Lestaurtinib' of Supplementary Table 1),run:Lestaurtinib_02443_R3,Plate:MR009
# [3] = compound concentrations:100 nM and 1000 nM (sheet 'Lestaurtinib' of Supplementary Table 1),run:Lestaurtinib_02572_R1,Plate:MR015
# [4] = compound concentrations:100 nM and 1000 nM (sheet 'Lestaurtinib' of Supplementary Table 1),run:Lestaurtinib_02577_R1,Plate:MR016
# [5] = compound concentrations:100 nM and 1000 nM (sheet 'Lestaurtinib' of Supplementary Table 1),run:Lestaurtinib_02584_R3,Plate:MR017
# [6] = compound concentrations:100 nM and 1000 nM (sheet 'Lestaurtinib' of Supplementary Table 1),run:Lestaurtinib_02748_R1,Plate:MR024
# [7] = compound concentrations:100 nM and 1000 nM (sheet 'Lestaurtinib' of Supplementary Table 1),run:Lestaurtinib_02766_R3,Plate:MR027
# [8] = compound concentrations:100 nM and 1000 nM (sheet 'Lestaurtinib' of Supplementary Table 1),run:Lestaurtinib_02896_R1,Plate:MR030
# [9] = compound concentrations:100 nM and 1000 nM (sheet 'Lestaurtinib' of Supplementary Table 1),run:Lestaurtinib_02367_R1,Plate:MR003
# [10] = compound concentrations:100 nM and 1000 nM (sheet 'Lestaurtinib' of Supplementary Table 1),run:Lestaurtinib_02381_R1,Plate:MR004
# [11] = compound concentrations:100 nM and 1000 nM (sheet 'Lestaurtinib' of Supplementary Table 1),run:Lestaurtinib_02496_R3,Plate:MR013
# [12] = compound concentrations:100 nM and 1000 nM (sheet 'Lestaurtinib' of Supplementary Table 1),run:Lestaurtinib_02765_R3,Plate:MR026
# [13] = compound concentrations:100 nM and 1000 nM (sheet 'Lestaurtinib' of Supplementary Table 1),run:Lestaurtinib_02367_R2,Plate:MR003
# [14] = compound concentrations:100 nM and 1000 nM (sheet 'Lestaurtinib' of Supplementary Table 1),run:Lestaurtinib_02438_R3,Plate:MR008
# [15] = compound concentrations:100 nM and 1000 nM (sheet 'Lestaurtinib' of Supplementary Table 1),run:Lestaurtinib_02443_R1,Plate:MR009
# [16] = compound concentrations:100 nM and 1000 nM (sheet 'Lestaurtinib' of Supplementary Table 1),run:Lestaurtinib_02443_R2,Plate:MR009
# [17] = compound concentrations:100 nM and 1000 nM (sheet 'Lestaurtinib' of Supplementary Table 1),run:Lestaurtinib_02473_R1,Plate:MR010
# [18] = compound concentrations:100 nM and 1000 nM (sheet 'Lestaurtinib' of Supplementary Table 1),run:Lestaurtinib_02473_R2,Plate:MR010
# [19] = compound concentrations:100 nM and 1000 nM (sheet 'Lestaurtinib' of Supplementary Table 1),run:Lestaurtinib_02566_R1,Plate:MR014
substance,measurement,setting,value
Lestaurtinib,potency estimated from few doses,"ACVR1; compound concentrations:100 nM and 1000 nM (sheet 'Lestaurtinib' of Supplementary Table 1),run:Lestaurtinib_02339_R2,Plate:MR001",1.51 µM
same,potency estimated from few doses,"ACVR1; compound concentrations:100 nM and 1000 nM (sheet 'Lestaurtinib' of Supplementary Table 1),run:Lestaurtinib_02407_R1,Plate:MR005",1.54 µM
same,potency estimated from few doses,ACVR1; [1],1.35 µM
same,potency estimated from few doses,ACVR1; [2],0.946 µM
same,potency estimated from few doses,"ACVR1; compound concentrations:100 nM and 1000 nM (sheet 'Lestaurtinib' of Supplementary Table 1),run:Lestaurtinib_02473_R3,Plate:MR010",0.958 µM
same,potency estimated from few doses,ACVR1; [3],0.671 µM
same,potency estimated from few doses,ACVR1; [4],1.53 µM
same,potency estimated from few doses,"ACVR1; compound concentrations:100 nM and 1000 nM (sheet 'Lestaurtinib' of Supplementary Table 1),run:Lestaurtinib_02577_R3,Plate:MR016",1.36 µM
same,potency estimated from few doses,ACVR1; [5],1.58 µM
same,potency estimated from few doses,ACVR1; [6],1.46 µM
same,potency estimated from few doses,ACVR1; [7],1.42 µM
same,potency estimated from few doses,ACVR1; [8],1.24 µM
same,potency estimated from few doses,"CDK6; compound concentrations:100 nM and 1000 nM (sheet 'Lestaurtinib' of Supplementary Table 1),run:Lestaurtinib_02339_R3,Plate:MR001",1.4 µM
same,potency estimated from few doses,CDK6; [9],1.63 µM
same,potency estimated from few doses,CDK6; [10],1.67 µM
same,potency estimated from few doses,"CDK6; compound concentrations:100 nM and 1000 nM (sheet 'Lestaurtinib' of Supplementary Table 1),run:Lestaurtinib_02407_R2,Plate:MR005",1.67 µM
same,potency estimated from few doses,CDK6; [2],2.02 µM
same,potency estimated from few doses,CDK6; [11],1.83 µM
same,potency estimated from few doses,"CDK6; compound concentrations:100 nM and 1000 nM (sheet 'Lestaurtinib' of Supplementary Table 1),run:Lestaurtinib_02601_R1,Plate:MR018",1.35 µM
same,potency estimated from few doses,CDK6; [12],1.59 µM
same,potency estimated from few doses,CDK6; [8],1.37 µM
same,potency estimated from few doses,"CDK6; compound concentrations:100 nM and 1000 nM (sheet 'Lestaurtinib' of Supplementary Table 1),run:Lestaurtinib_03260_R1,Plate:MR033",0.914 µM
same,potency estimated from few doses,"CDK6; compound concentrations:100 nM and 1000 nM (sheet 'Lestaurtinib' of Supplementary Table 1),run:Lestaurtinib_03260_R3,Plate:MR033",0.157 µM
same,potency estimated from few doses,"CLK1; compound concentrations:100 nM and 1000 nM (sheet 'Lestaurtinib' of Supplementary Table 1),run:Lestaurtinib_02364_R1,Plate:MR002",0.13 µM
same,potency estimated from few doses,"CLK1; compound concentrations:100 nM and 1000 nM (sheet 'Lestaurtinib' of Supplementary Table 1),run:Lestaurtinib_02364_R3,Plate:MR002",0.175 µM
same,potency estimated from few doses,CLK1; [13],0.153 µM
same,potency estimated from few doses,"CLK1; compound concentrations:100 nM and 1000 nM (sheet 'Lestaurtinib' of Supplementary Table 1),run:Lestaurtinib_02367_R3,Plate:MR003",0.24 µM
same,potency estimated from few doses,"CLK1; compound concentrations:100 nM and 1000 nM (sheet 'Lestaurtinib' of Supplementary Table 1),run:Lestaurtinib_02407_R3,Plate:MR005",0.176 µM
same,potency estimated from few doses,CLK1; [1],0.0882 µM
same,potency estimated from few doses,"CLK1; compound concentrations:100 nM and 1000 nM (sheet 'Lestaurtinib' of Supplementary Table 1),run:Lestaurtinib_02422_R2,Plate:MR006",0.00449 µM
same,potency estimated from few doses,"CLK1; compound concentrations:100 nM and 1000 nM (sheet 'Lestaurtinib' of Supplementary Table 1),run:Lestaurtinib_02422_R3,Plate:MR006",0.115 µM
same,potency estimated from few doses,"CLK1; compound concentrations:100 nM and 1000 nM (sheet 'Lestaurtinib' of Supplementary Table 1),run:Lestaurtinib_02437_R1,Plate:MR007",0.132 µM
same,potency estimated from few doses,"CLK1; compound concentrations:100 nM and 1000 nM (sheet 'Lestaurtinib' of Supplementary Table 1),run:Lestaurtinib_02437_R2,Plate:MR007",0.16 µM
same,potency estimated from few doses,CLK1; [14],0.124 µM
same,potency estimated from few doses,CLK1; [15],0.154 µM
same,potency estimated from few doses,CLK1; [16],0.115 µM
same,potency estimated from few doses,CLK1; [2],0.133 µM
same,potency estimated from few doses,CLK1; [17],0.0937 µM
same,potency estimated from few doses,CLK1; [18],0.131 µM
same,potency estimated from few doses,"CLK1; compound concentrations:100 nM and 1000 nM (sheet 'Lestaurtinib' of Supplementary Table 1),run:Lestaurtinib_02482_R3,Plate:MR011",0.17 µM
same,potency estimated from few doses,"CLK1; compound concentrations:100 nM and 1000 nM (sheet 'Lestaurtinib' of Supplementary Table 1),run:Lestaurtinib_02487_R2,Plate:MR012",0.196 µM
same,potency estimated from few doses,CLK1; [11],0.0846 µM
same,potency estimated from few doses,CLK1; [19],0.131 µM
same,potency estimated from few doses,"CLK1; compound concentrations:100 nM and 1000 nM (sheet 'Lestaurtinib' of Supplementary Table 1),run:Lestaurtinib_02566_R3,Plate:MR014",0.151 µM
same,potency estimated from few doses,CLK1; [3],0.13 µM
same,potency estimated from few doses,"CLK1; compound concentrations:100 nM and 1000 nM (sheet 'Lestaurtinib' of Supplementary Table 1),run:Lestaurtinib_02572_R2,Plate:MR015",0.137 µM
same,potency estimated from few doses,CLK1; [4],0.206 µM
same,potency estimated from few doses,CLK1; [5],0.202 µM
same,potency estimated from few doses,"CLK1; compound concentrations:100 nM and 1000 nM (sheet 'Lestaurtinib' of Supplementary Table 1),run:Lestaurtinib_02601_R2,Plate:MR018",0.232 µM
same,potency estimated from few doses,"CLK1; compound concentrations:100 nM and 1000 nM (sheet 'Lestaurtinib' of Supplementary Table 1),run:Lestaurtinib_02606_R2,Plate:MR019",0.0696 µM
same,potency estimated from few doses,"CLK1; compound concentrations:100 nM and 1000 nM (sheet 'Lestaurtinib' of Supplementary Table 1),run:Lestaurtinib_02606_R3,Plate:MR019",0.167 µM
same,potency estimated from few doses,"CLK1; compound concentrations:100 nM and 1000 nM (sheet 'Lestaurtinib' of Supplementary Table 1),run:Lestaurtinib_02624_R1,Plate:MR020",0.235 µM
same,potency estimated from few doses,"CLK1; compound concentrations:100 nM and 1000 nM (sheet 'Lestaurtinib' of Supplementary Table 1),run:Lestaurtinib_02624_R2,Plate:MR020",0.113 µM
same,potency estimated from few doses,"CLK1; compound concentrations:100 nM and 1000 nM (sheet 'Lestaurtinib' of Supplementary Table 1),run:Lestaurtinib_02624_R3,Plate:MR020",0.16 µM
same,potency estimated from few doses,"CLK1; compound concentrations:100 nM and 1000 nM (sheet 'Lestaurtinib' of Supplementary Table 1),run:Lestaurtinib_02724_R2,Plate:MR021",0.179 µM
same,potency estimated from few doses,"CLK1; compound concentrations:100 nM and 1000 nM (sheet 'Lestaurtinib' of Supplementary Table 1),run:Lestaurtinib_02724_R3,Plate:MR021",0.163 µM
same,potency estimated from few doses,"CLK1; compound concentrations:100 nM and 1000 nM (sheet 'Lestaurtinib' of Supplementary Table 1),run:Lestaurtinib_02741_R1,Plate:MR023",0.211 µM
same,potency estimated from few doses,CLK1; [6],0.237 µM
same,potency estimated from few doses,"CLK1; compound concentrations:100 nM and 1000 nM (sheet 'Lestaurtinib' of Supplementary Table 1),run:Lestaurtinib_02752_R1,Plate:MR025",0.146 µM
same,potency estimated from few doses,"CLK1; compound concentrations:100 nM and 1000 nM (sheet 'Lestaurtinib' of Supplementary Table 1),run:Lestaurtinib_02765_R1,Plate:MR026",0.278 µM
same,potency estimated from few doses,CLK1; [12],0.244 µM
same,potency estimated from few doses,"CLK1; compound concentrations:100 nM and 1000 nM (sheet 'Lestaurtinib' of Supplementary Table 1),run:Lestaurtinib_02766_R1,Plate:MR027",0.143 µM
same,potency estimated from few doses,CLK1; [7],0.154 µM
same,potency estimated from few doses,"CLK1; compound concentrations:100 nM and 1000 nM (sheet 'Lestaurtinib' of Supplementary Table 1),run:Lestaurtinib_02768_R2,Plate:MR028",0.141 µM
same,potency estimated from few doses,"CLK1; compound concentrations:100 nM and 1000 nM (sheet 'Lestaurtinib' of Supplementary Table 1),run:Lestaurtinib_02768_R3,Plate:MR028",0.135 µM
same,potency estimated from few doses,"CLK1; compound concentrations:100 nM and 1000 nM (sheet 'Lestaurtinib' of Supplementary Table 1),run:Lestaurtinib_02795_R1,Plate:MR022",0.0938 µM
same,potency estimated from few doses,"CLK1; compound concentrations:100 nM and 1000 nM (sheet 'Lestaurtinib' of Supplementary Table 1),run:Lestaurtinib_02802_R3,Plate:MR029",0.0222 µM
same,potency estimated from few doses,CLK1; [8],0.136 µM
same,potency estimated from few doses,"CLK1; compound concentrations:100 nM and 1000 nM (sheet 'Lestaurtinib' of Supplementary Table 1),run:Lestaurtinib_02896_R2,Plate:MR030",0.0828 µM
same,potency estimated from few doses,"CLK1; compound concentrations:100 nM and 1000 nM (sheet 'Lestaurtinib' of Supplementary Table 1),run:Lestaurtinib_03172_R3,Plate:MR031",0.134 µM
same,potency estimated from few doses,"CLK1; compound concentrations:100 nM and 1000 nM (sheet 'Lestaurtinib' of Supplementary Table 1),run:Lestaurtinib_03252_R1,Plate:MR032",0.13 µM
same,potency estimated from few doses,"CLK1; compound concentrations:100 nM and 1000 nM (sheet 'Lestaurtinib' of Supplementary Table 1),run:Lestaurtinib_03252_R2,Plate:MR032",0.0254 µM
same,potency estimated from few doses,"CLK1; compound concentrations:100 nM and 1000 nM (sheet 'Lestaurtinib' of Supplementary Table 1),run:Lestaurtinib_03260_R2,Plate:MR033",0.248 µM
same,potency estimated from few doses,"MAP2K1; compound concentrations:100 nM and 1000 nM (sheet 'Lestaurtinib' of Supplementary Table 1),run:Lestaurtinib_02339_R1,Plate:MR001",2.07 µM
same,potency estimated from few doses,MAP2K1; [9],0.825 µM
same,potency estimated from few doses,MAP2K1; [13],1.42 µM
same,potency estimated from few doses,MAP2K1; [10],0.579 µM
same,potency estimated from few doses,"MAP2K1; compound concentrations:100 nM and 1000 nM (sheet 'Lestaurtinib' of Supplementary Table 1),run:Lestaurtinib_02381_R2,Plate:MR004",1.76 µM
same,potency estimated from few doses,"MAP2K1; compound concentrations:100 nM and 1000 nM (sheet 'Lestaurtinib' of Supplementary Table 1),run:Lestaurtinib_02381_R3,Plate:MR004",2 µM
same,potency estimated from few doses,MAP2K1; [1],1.62 µM
same,potency estimated from few doses,"MAP2K1; compound concentrations:100 nM and 1000 nM (sheet 'Lestaurtinib' of Supplementary Table 1),run:Lestaurtinib_02438_R2,Plate:MR008",1.63 µM
same,potency estimated from few doses,MAP2K1; [14],1.4 µM
same,potency estimated from few doses,MAP2K1; [15],1.54 µM
same,potency estimated from few doses,MAP2K1; [16],1.36 µM
same,potency estimated from few doses,MAP2K1; [17],1.69 µM
same,potency estimated from few doses,MAP2K1; [18],1.43 µM
same,potency estimated from few doses,MAP2K1; [19],0.656 µM
same,potency estimated from few doses,MAP2K1; [3],1.43 µM
